Data as given in PubChem BioAssay (NCATS).
Values joined by “and” are separate entries in the source; they are usually repeats but may differ in a detail not shown here. Identical values can stand only once. Records with an inconclusive call do not appear. The source holds several records for some structures; these can differ, active in one and inactive in another. Active and inactive are the calls of the source. Calls come from the whole dose curve; as a rule, active = well fitted curve in the direction sought with a large enough effect; inconclusive = small, poorly fitted or top-dose-only effect, or another doubt; inactive = no such curve, though single readings can be large; an effect the other way counts as inactive or inconclusive.

Experiments:
TAB109 = experiment: qHTS profiling for inhibitors of Plasmodium falciparum proliferation (AID 504749);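 note: 0% = DMSO vehicle and full inhibition = artemisinin control; nearly all actives have a fitted effect of over 60% in size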; details: P. falciparum in erythrocytes, SYBR Green DNA, 72 h; series mostly up to 28.7 µM
Summary of the method: (§1)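 P. falciparum-infected erythrocytes (0.3% parasitemia, 2.5% hematocrit) incubated with compound 72 h at 37 C, 5% CO2. Parasite DNA detected by SYBR Green after lysis, overnight at room temperature; normalised to 0.29 uM artemisinin and DMSO.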

TAB113 = experiment: as above; details: P. falciparum in erythrocytes, SYBR Green DNA, 72 h; series mostly up to 28.7 µM
Summary of the method: as §1

TAB165 = experiment: as above; details: P. falciparum in erythrocytes, SYBR Green DNA, 72 h; series mostly up to 28.7 µM
Summary of the method: as §1

W2 = experiment: as above; details: P. falciparum in erythrocytes, SYBR Green DNA, 72 h; series mostly up to 28.7 µM
Summary of the method: as §1

CRL-7250 = normal cell line; experiment: Cytotoxic Profiling of Annotated Libraries Using Quantitative High-Throughput Screening (AID 1296008); details: Five cell lines viability, CellTiter-Glo ATP luminescence, 48-72 h; max response: active compounds read low; note: nearly all actives have a fitted effect of over 60% in size; note: potency is the fitted concentration of half-maximal effect; for max response: % is set by controls: 0 for no effect and ±100 for the full control effect
Summary of the method: (§2)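 Cells exposed to compounds for 48 or 72 hr at 37 degrees Celsius. Viability read as ATP-coupled luminescence with CellTiter-Glo after 10 min at room temperature.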

HEK293 = experiment: as above; details: Five cell lines viability, CellTiter-Glo ATP luminescence, 48-72 h; max response: active compounds read low
Summary of the method: as §2

HaCat [1] = experiment: as above; details: Five cell lines viability, CellTiter-Glo ATP luminescence, 48-72 h; max response: active compounds read low
Summary of the method: as §2

KB-3-1 = experiment: as above; details: Five cell lines viability, CellTiter-Glo ATP luminescence, 48-72 h; max response: active compounds read low
Summary of the method: as §2

NIH3T3 [2] = experiment: as above; details: Five cell lines viability, CellTiter-Glo ATP luminescence, 48-72 h; max response: active compounds read low
Summary of the method: as §2

HACAT [3] = experiment: qHTS assay to identify novel small-molecules to repurpose for Merkel cell carcinoma treatment (AID 1296009); details: MCC and control cell lines, CellTiter-Glo viability, 72 h; at 44.8 µM (top of the series) unless noted; note: nearly all actives have a fitted effect of over 60% in size; note: potency is the fitted concentration of half-maximal effect
Summary of the method: (§3)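 Cells were treated for 72 hr at 37 degree celsius with compounds in 8- or 11-point dose response. Viability was read by CellTiter-Glo luminescence, normalized to no-cell (cytotoxicity) and DMSO controls.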

HEK293T = experiment: as above; details: MCC and control cell lines, CellTiter-Glo viability, 72 h; at 44.8 µM (top of the series)
Summary of the method: as §3

MCC-13 = experiment: as above; details: MCC and control cell lines, CellTiter-Glo viability, 72 h; series mostly up to 46 µM
Summary of the method: as §3

MCC-26 = experiment: as above; details: MCC and control cell lines, CellTiter-Glo viability, 72 h; series mostly up to 46 µM
Summary of the method: as §3

MKL-1 = experiment: as above; details: MCC and control cell lines, CellTiter-Glo viability, 72 h; series mostly up to 46 µM
Summary of the method: as §3

MKL-2 = experiment: as above; details: MCC and control cell lines, CellTiter-Glo viability, 72 h; series mostly up to 46 µM
Summary of the method: as §3

UISO = experiment: as above; details: MCC and control cell lines, CellTiter-Glo viability, 72 h; series mostly up to 46 µM
Summary of the method: as §3

WaGa = experiment: as above; details: MCC and control cell lines, CellTiter-Glo viability, 72 h; series mostly up to 46 µM
Summary of the method: as §3

C33A = experiment: Primary qHTS to identify gynecologic anti-cancer compounds using libraries of approved drugs and bioactive compounds (AID 1345084); details: Gynecologic cancer cell panel viability, ATPlite luminescence, 48 h; series mostly up to 57.5 µM; note: nearly all actives have a fitted effect of over 55% in size; note: potency is the fitted concentration of half-maximal effect
Summary of the method: (§4)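 In this quantitative HTS, cell killing is estimated from loss of ATP-dependent luciferase light. Cells see five compound concentrations over a 48 h exposure.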

CAOV3 = experiment: as above; details: Gynecologic cancer cell panel viability, ATPlite luminescence, 48 h; series mostly up to 57.5 µM
Summary of the method: as §4

NIH3T3 [4] = experiment: qHTS assay to identify novel small-molecules to repurpose for Merkel cell carcinoma treatment (AID 1296009); details: MCC and control cell lines, CellTiter-Glo viability, 72 h; at 44.8 µM (top of the series) unless noted; note: nearly all actives have a fitted effect of over 60% in size; note: potency is the fitted concentration of half-maximal effect
Summary of the method: as §3

CCN1CCC[C@H]1CNC(=O)c1cc(S(N)(=O)=O)ccc1OC
inactive: outcome (TAB109) | Potency (TAB113) | Potency (TAB165) | Potency (W2) | max response (CRL-7250) -0.0938% and -2.14% | outcome (HEK293) | max response (HaCat [1]) -3.98% | outcome (HaCat [1]) | max response (KB-3-1) -2.45% | outcome (KB-3-1) | max response (NIH3T3 [2]) 0.0033% and 0.419% | outcome (HACAT [3]) | outcome (HEK293T) | Potency (MCC-13) | Potency (MCC-26) | Potency (MKL-1) | Potency (MKL-2) | Potency (UISO) | Potency (WaGa) | Potency (C33A) | Potency (CAOV3)

COC(=O)[C@@H]1[C@H]2C[C@H]3c4[nH]c5ccccc5c4CCN3C[C@@H]2CC[C@@H]1O
inactive: outcome (CRL-7250) | max response (HEK293) -10.9% and -9.65% | max response (HaCat [1]) 0.769% | outcome (HaCat [1]) | max response (KB-3-1) -4.37% and 9.99% | max response (NIH3T3 [2]) -5.76% | outcome (NIH3T3 [2]) | outcome (HACAT [3]) | Potency (MCC-13) | Potency (MCC-26) | Potency (MKL-1) | Potency (MKL-2) | outcome (NIH3T3 [4]) | Potency (UISO) | Potency (WaGa) | Potency (C33A) | Potency (CAOV3)

COc1ccc2c(Oc3ccc(NC(=O)c4c(C)n(CC(C)(C)O)n(-c5ccccc5)c4=O)nc3)ccnc2c1
inactive: max response (CRL-7250) -5.8% | max response (HEK293) 3.25% | max response (HaCat [1]) -3.13% | max response (KB-3-1) 3.31% | Potency (MCC-13) | Potency (MCC-26) | Potency (MKL-1) | Potency (MKL-2) | Potency (UISO) | Potency (WaGa) | Potency (C33A) | Potency (CAOV3)
active: Potency (CRL-7250) 18.4 µM | Potency (HaCat [1]) 11.6 µM | Potency (NIH3T3 [2]) 3.66 µM

CCCNC(=O)NS(=O)(=O)c1ccc(Cl)cc1
inactive: outcome (TAB109) | Potency (TAB113) | Potency (TAB165) | Potency (W2) | max response (CRL-7250) -0.307% | outcome (CRL-7250) | max response (HEK293) -0.916% | outcome (HEK293) | max response (HaCat [1]) -1.01% | outcome (HaCat [1]) | max response (KB-3-1) -1.87% and 8.57% | outcome (NIH3T3 [2]) | outcome (HACAT [3]) | outcome (HEK293T) | Potency (MCC-13) | Potency (MCC-26) | Potency (MKL-1) | Potency (MKL-2) | outcome (NIH3T3 [4]) | Potency (UISO) | Potency (WaGa) | Potency (C33A) | Potency (CAOV3)

COc1ncc(-c2ccc3nccc(-c4ccnnc4)c3c2)cc1NS(=O)(=O)c1ccc(F)cc1F
active: Potency (HEK293) 20.6 nM | Potency (HaCat [1]) 0.0065 µM | Potency (KB-3-1) 590 nM and 103 nM | Potency (NIH3T3 [2]) 0.0037 µM | Potency (MCC-13) 833 nM | Potency (MCC-26) 0.372 µM | Potency (MKL-1) 1.48 µM | Potency (MKL-2) 105 nM | Potency (UISO) 0.0235 µM | Potency (WaGa) 526 nM
inactive: max response (CRL-7250) -92.9% | max response (HEK293) -126% | max response (HaCat [1]) -157%

CC[C@]1(O)C[C@@H]2CN(CCc3c([nH]c4ccccc34)[C@@](C(=O)OC)(c3cc4c(cc3OC)N(C)[C@H]3[C@@](O)(C(=O)OC)[C@H](OC(C)=O)[C@]5(CC)C=CCN6CC[C@]43[C@@H]65)C2)C1
active: Potency (CRL-7250) 0.266 µM | Potency (HEK293) 66.8 nM and 84.1 nM and 46.1 nM | Potency (KB-3-1) 2.91 µM and 18.4 nM | Potency (NIH3T3 [2]) 0.335 µM | Potency (MCC-13) 119 nM and 1.19 µM | Potency (MKL-1) 75 nM and 168 nM | Potency (MKL-2) 75 nM and 150 nM | Potency (UISO) 0.237 µM | Potency (WaGa) 26.6 nM and 75 nM | Potency (C33A) 1.58 µM
inactive: max response (HaCat [1]) 0.756% | outcome (HaCat [1]) | outcome (HACAT [3]) | Potency (CAOV3)

CC1CCC(C(=O)N(c2cc(C#CC(C)(C)C)sc2C(=O)O)C2CCC(O)CC2)CC1 (centres undefined)
inactive: max response (CRL-7250) -4.19% and 3.8% | max response (HEK293) -1.31% | outcome (HaCat [1]) | max response (KB-3-1) -8.44% and -2.14% | max response (NIH3T3 [2]) -3.97% | outcome (NIH3T3 [2]) | outcome (HACAT [3]) | Potency (MCC-13) | Potency (MCC-26) | Potency (MKL-1) | Potency (MKL-2) | outcome (NIH3T3 [4]) | Potency (UISO) | Potency (WaGa) | Potency (C33A) | Potency (CAOV3)

COc1ccc2cc(-c3nc(-c4ccc(S(C)=O)cc4)[nH]c3-c3ccncc3)ccc2c1 (centres undefined)
inactive: max response (CRL-7250) -4.22% | outcome (CRL-7250) | max response (HaCat [1]) -7.74% | outcome (HaCat [1]) | max response (KB-3-1) 4.38% | max response (NIH3T3 [2]) 3.08% | outcome (HACAT [3]) | Potency (MCC-13) | Potency (MCC-26) | Potency (MKL-1) | Potency (UISO) | Potency (WaGa) | Potency (C33A) | Potency (CAOV3)

NC(=O)c1ccc2nc(-c3ccc(Oc4ccc(Cl)cc4)cc3)[nH]c2c1
inactive: max response (CRL-7250) -25.5% | outcome (CRL-7250) | max response (HaCat [1]) -0.499% | outcome (HaCat [1]) | max response (NIH3T3 [2]) -2.72% and -4.33% | outcome (HACAT [3]) | Potency (MCC-13) | Potency (MCC-26) | Potency (MKL-1)

O=C(NC1CCOCC1)c1ccc(-c2cc(-c3cn[nH]c3-c3ccccn3)ccn2)cc1
inactive: max response (CRL-7250) -5.17% | outcome (CRL-7250) | max response (HEK293) -15.5% | max response (HaCat [1]) 2.12% | outcome (HaCat [1]) | max response (KB-3-1) -6.4% and 1.2% | outcome (HACAT [3]) | Potency (MCC-13) | Potency (MCC-26) | Potency (MKL-1) | Potency (MKL-2) | Potency (UISO) | Potency (WaGa) | Potency (C33A) | Potency (CAOV3)

CCN(CC)CCNC(=O)c1ccc(N)cc1
inactive: outcome (TAB109) | Potency (TAB113) | Potency (TAB165) | Potency (W2) | outcome (CRL-7250) | outcome (HEK293) | max response (HaCat [1]) 0.0096% | outcome (HaCat [1]) inactive; activator | max response (KB-3-1) -16.7% | outcome (KB-3-1) | outcome (NIH3T3 [2]) | outcome (HACAT [3]) inactive; activator | outcome (HEK293T) | Potency (MCC-13) | Potency (MCC-26) | Potency (MKL-1) | Potency (MKL-2) | outcome (NIH3T3 [4]) | Potency (UISO) | Potency (WaGa) | Potency (C33A) | Potency (CAOV3)
